# Rows were chosen to be rich in hits. Some 2.2% of all compounds tested hit in one or more screens of this group.
# Ba/F3 V617F tox: reduced viability of JAK2V617F-dependent Ba/F3 cells, primary screen, JAK2V617F inhibitor project, cell-based, Ba/F3 EpoR-JAK2V617F, luminescence | ATP luminescence | inhibition, % at 5.6 µM | 220,000 compounds, 1.1% hits;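 active = inhibition above the campaign mean plus 3 SD over all tested compounds, cut at about 24% in these data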;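 note: cytokine-independent growth of Ba/F3 cells driven by EpoR plus mutant JAK2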
# IEC-6 tox-1: cytotoxicity in IEC-6 intestinal epithelial cells, primary screen, cytotoxicity control for KLF5 inhibitor project, cell-based, luminescence | IEC-6 cytotoxicity, luminescence viability | inhibition, % at 5 µM | 290,000 compounds, 0.78% hits
# KLF5 inh: KLF5 expression inhibitors, primary screen, DLD-1 cells, luminescence | inhibition, % at 5 µM | AID 1700, 2009 | 290,000 compounds, 0.23% hits | DLD-1 KLF5 promoter-luciferase reporter;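 active = inhibition above a per-plate limit of that plate's mean compound inhibition plus 3 SD, cut at about 60% in these data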;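 note: higher means less KLF5 promoter-driven luciferase light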
# BaF3 tox: parental Ba/F3 cell viability inhibition, counter-screen for JAK2V617F inhibitor project, murine pro-B, CellTiter-Glo luminescence | inhibition, % at 5.6 µM | CellTiter-Glo ATP luminescence | 220,000 compounds, 1.1% hits | AID 1486, 2009;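 active = inhibition above a per-campaign cutoff, the mean inhibition of all tested compounds plus 3 SD, cut at about 27% in these data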
# APP transl inh: inhibitors of APP translation via 5'UTR reporter, primary screen, APP 5'UTR luciferase, SH-SY5Y cells; SH-SY5Y APP 5'UTR-luciferase reporter, luminescence; inhibition, % at 2 µM; 190,000 compounds, 0.82% hits; AID 1285, 2008;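 active = inhibition above a set limit, derived from the sample mean plus 3 SD, cut at about 45% in these data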
# aSyn 5UTR inh: MLPCN primary screen, SNCA 5' untranslated region. alpha-synuclein 5'UTR reporter, inhibitor activity. AID 1813, 2009. 300,000 compounds, 0.82% hits. inhibition, % (tested at 7.5 µM); in the data active = inhibition above about 60%;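 note: H4 neuroglioblastoma cells stably carrying SNCA 5'UTR luciferase fusion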
# KLF5 confirm: KLF5 expression inhibitors, confirmation, DLD-1 cells, luminescence. inhibition, % at 4 µM. 610 compounds, 79% hits. AID 1834, 2009. shares compounds with KLF5 inh. DLD-1 KLF5 promoter firefly luciferase reporter;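 active = inhibition above a set limit taken from the earlier primary screen, cut at about 63% in these data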
# IEC-6 tox-2: cytotoxicity in rat IEC-6 cells, cytotoxicity control for KLF5 inhibitor project, cell-based, luminescence, triplicate. IEC-6 rat intestinal cells, viability luminescence. shares compounds with KLF5 inh. AID 1905, 2009. 610 compounds, 56% hits. inhibition, % at 4 µM; in the data active = inhibition above about 23%;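 note: cells exposed to compounds for 48 hours before viability read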
# IEC-6 cytotox cf: cytotoxic compounds in IEC-6 epithelial cells, confirmation, cytotoxicity control, cell-based, luminescence | shares compounds with IEC-6 tox-1 | 1,900 compounds, 63% hits | IEC-6 rat intestinal epithelial viability | inhibition, % at 5 µM
# Numbers stand for hits; n = inactive; x = not tested or not shown. Cut-off read from the data, not from the text of the source, unless noted: active = inhibition above about 22%; inactive = the rest.
SMILES,Ba/F3 V617F tox,IEC-6 tox-1,KLF5 inh,BaF3 tox,APP transl inh,aSyn 5UTR inh,KLF5 confirm,IEC-6 tox-2,IEC-6 cytotox cf
CCC(C)NS(=O)(=O)c1ccc(NC(=O)Cc2ccc(OC)cc2)cc1 (configuration not stated),n,n,n,n,n,n,x,x,x
COc1cccc(/C=N/NC(=O)CNC(=O)c2ccc3c(c2)OCCO3)c1O,n,n,n,n,n,n,x,x,x
CCCOc1ccc(S(=O)(=O)n2cc(Br)c(=O)[nH]c2=O)cc1,n,n,n,n,n,n,x,x,x
CCc1ccc(NC(=O)CCCNC(=O)Cn2cnc3sc(C)c(C)c3c2=O)cc1,x,n,n,x,x,n,x,x,x
COC(=O)C1=C(C(=O)OC)[C@@H]2N(C)c3ccc(OC)cc3[C@@]23C[C@@H](C(=O)OC)N=C3N1,x,x,x,x,x,n,x,x,x
CN(Cc1ccccc1)C(=S)Nc1ccc2nc3n(c(=O)c2c1)CCCCC3,n,n,n,n,n,n,x,x,x
Cc1nn(-c2ccccc2)c(C)c1/C=N/NC(=O)c1cc(-c2cccc3ccccc23)n[nH]1,n,n,n,n,n,n,x,x,x
COc1ccc(/C=C/C(=O)c2cc(F)ccc2OC(=O)c2ccc(OC)c(OC)c2)cc1OC,n,n,n,n,n,n,x,x,x
COc1ccc(CC(=O)Nc2ccc(OC)nc2)cc1,n,n,n,n,n,n,x,x,x
CCN(CC)CCn1nc2c3c(cccc3c1=O)-c1ccccc1-2,102.0,86.7,72.3,100.3,67.7,n,n,75.3,x
NS(=O)(=O)c1ccc(NC(=O)COC(=O)COc2ccc3ccccc3c2)cc1,n,n,n,n,n,n,x,x,x
COc1cccc(/C=N/NC(=O)c2c(C)nc3ccc(Cl)cn23)c1O,x,83.0,92.5,x,x,n,87.7,62.5,47.3
COC(=O)c1[nH]c2c(c1C)C(=O)CC(c1cccc(OC)c1)C2 (configuration not stated),x,86,78,x,x,n,89,64,62
O=C(N/N=C/c1cc(Br)cc(Br)c1O)c1ccncc1,n,24.0,77.5,n,n,n,87.9,40.1,n
Cc1ccc(C(=O)O/N=C(\N)c2ccccn2)c(C)c1,x,n,108.0,x,x,105.9,104.5,n,x
COc1ccc(C(=O)Nc2ccc(S(=O)(=O)N3CCCC3)cc2)cc1[N+](=O)[O-],x,n,n,x,x,n,x,x,x
COCCCNc1nnc(Cc2ccc(Cl)cc2)c(=O)[nH]1,x,82.0,62.2,x,x,66.5,80.4,38.4,59.9
Cn1c(N2C(=O)CC(Cc3ccccc3)C2=O)nc2ccccc21 (configuration not stated),n,n,n,n,n,n,x,x,x
Cc1cccc(NC(=O)c2ccccc2O)c1C,n,n,n,n,n,n,x,x,x
C/C(=N\NC(=O)c1c(Br)c(C)nn1C)c1cccc(NC(=O)C2CCC2)c1,n,n,n,n,n,n,x,x,x
O=c1c2ccccc2cnn1-c1nc2ccccc2[nH]1,64.8,53.5,105.3,64.7,69.3,97.8,100.3,52.1,60.0
COc1cc(/C=C2\SC(=S)N(Nc3ccccc3)C2=O)ccc1O,n,n,n,n,n,n,x,x,x
CCOc1ccc(N(CC(=O)Nc2ccccc2OCC)S(=O)(=O)c2c(C)noc2C)cc1,x,90.4,74.9,x,x,95.0,79.4,58.6,54.3
COc1cccc(C(NC(C)=O)c2ccc3cccnc3c2O)c1 (configuration not stated),x,99,91,x,x,72,97,81,75
CCC1CCC(C(=O)NC(C(=O)Nc2ccc3c(c2)OCCO3)C(C)C)CC1 (configuration not stated),n,n,n,n,n,n,x,x,x
SMILES,Ba/F3 V617F tox,IEC-6 tox-1,KLF5 inh,BaF3 tox,APP transl inh,aSyn 5UTR inh,KLF5 confirm,IEC-6 tox-2,IEC-6 cytotox cf
COc1ccc(NC(=O)c2c(N)no[n+]2[O-])c(OC)c1,n,n,n,n,n,n,x,x,x
C/C(=N\NC(=O)c1c(Cl)c(C)nn1C)c1ccc(NC(=O)C2CCC2)cc1,x,73,65,x,x,n,83,60,52
COC(=O)c1c(N)sc(C(=O)NCCc2ccccc2)c1C,x,n,92.9,x,x,104.9,84.7,n,x
OC(CCc1ccncc1)COc1ccccc1 (configuration not stated),x,x,x,x,x,n,x,x,x
COc1ccc2[nH]cc(S(=O)(=O)c3ccc(C(C)C)cc3)c(=O)c2c1,n,n,n,n,n,n,x,x,x
COc1cc(-c2noc(C)c2-c2ccc(N(C)C)nc2)cc(OC)c1OC,x,93,76,x,x,n,85,82,59
CCN(c1cccc(C)c1)S(=O)(=O)c1ccc(-c2cc(C)no2)s1,x,66.7,72.0,x,x,n,n,37.2,37.0
O=C(NC(=S)NNC(=O)c1ccccc1O)c1cccs1,x,n,n,x,x,n,x,x,x
N#Cc1ccc(-c2cn(-c3ccccc3)c3[n+]2CCCS3)cc1,n,n,n,n,n,n,x,x,x
COC(=O)c1sc(N)c(C(=O)OC)c1COC(=O)c1c(C)noc1C,71.0,66.5,68.1,72.9,n,n,n,35.0,41.7
O=C(NNc1ncc(C(F)(F)F)cc1Cl)c1c(Cl)cccc1Cl,83.1,46.1,71.3,83.4,n,n,n,n,31.6
O=C(c1cc([N+](=O)[O-])ccc1N1CCOCC1)N1CCN(c2ccccc2)CC1,x,90.3,81.8,x,x,91.4,89.9,72.7,62.1
CCOc1ccc2[nH]c(C(=O)N/N=C/c3ccc(OC)cc3)cc2c1,x,84.4,65.9,x,x,75.9,73.3,58.4,58.0
CCOc1ccc(NC(=O)c2sccc2-n2cccc2)cc1,n,n,n,n,n,n,x,x,x
O=C(c1ccc(Br)cc1)c1cc([N+](=O)[O-])ccc1N1CCCCC1,82.6,86.9,84.4,78.9,95.0,91.5,82.3,63.1,59.7
COc1ccc2c(c1)sc(N)[n+]2Cc1cc(C)cc2cccnc12,82.0,80.0,69.3,79.2,95.2,114.3,72.9,61.1,63.3
N#Cc1ccc(-c2cccs2)nc1SCc1cccnc1,73.2,78.7,62.4,69.1,x,90.3,74.7,63.9,64.2
Cn1nc(-c2ccc(Cl)cc2)nc2c(=O)n(C)c(=O)nc1-2,94.9,97.5,90.5,85.4,n,110.4,113.3,63.2,77.5
COc1ccc(NC(=O)O/N=C/c2ccc(Br)cc2)cc1,x,n,n,x,x,n,x,x,x

# Compound activity from PubChem.
